The whole screen tested about 360,000 compounds, of which about 3,000 (0.83%) were called active. Rule as the data show it: active = inhibition above about 38%; inactive = the rest. The full list was thinned out, with actives kept by preference.
Target: G-protein coupled receptor 183 (Homo sapiens) (UniProt P32249)
Assay: blockers of oxysterol-driven EBI2 arrestin signaling – cell-based, luminescence, 7a,25-OHC stimulation, uHTS, primary screen (AID 651636);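 also: enzyme fragment complementation signal reports receptor beta-arrestin coupling in cells; 0% = agonist plus DMSO wells and 100% = wells without agonist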
Conditions: EBI2 beta-arrestin recruitment, 7a,25-OHC stimulated, at 5 µM, stronger effect = higher value

Sequence of G-protein coupled receptor 183 (Homo sapiens) (P32249 whole entry, looked up, the tested form may be a part): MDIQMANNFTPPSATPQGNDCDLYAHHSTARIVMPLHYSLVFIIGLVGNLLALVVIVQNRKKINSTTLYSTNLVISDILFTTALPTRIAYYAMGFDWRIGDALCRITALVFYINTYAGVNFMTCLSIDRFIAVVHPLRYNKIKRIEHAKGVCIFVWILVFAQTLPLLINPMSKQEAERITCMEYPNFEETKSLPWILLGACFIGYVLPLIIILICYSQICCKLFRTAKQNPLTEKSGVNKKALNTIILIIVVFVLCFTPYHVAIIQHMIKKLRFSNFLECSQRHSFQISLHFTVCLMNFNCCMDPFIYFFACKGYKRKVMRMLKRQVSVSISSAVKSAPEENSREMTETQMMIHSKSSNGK

Compound | inhibition
Cc1ccc2oc(=O)c3cnn(CC(=O)N4CCCCCC4)c3c2c1 | 57.7% (active)
CC1Oc2ccccc2N(Cc2cccnc2)C1=O (stereo unspecified) | 2.36% (inactive)
COc1ccccc1C(=O)N1C(CC(=O)Nc2ccccc2C)C(=O)NC2CCCCC21 (stereo unspecified) | 3.5% (inactive)
N#Cc1ccc(C2=CC(=O)C[C@H](c3ccc(Cl)cc3)C2)cc1 | 80.3% (active)
Cc1nc(C(F)(F)F)ccc1C(=O)N1CCC1(C)C(=O)NS(=O)(=O)c1ccc(F)cc1F (stereo unspecified) | 3.24% (inactive)
c1ccc(C[C@H]2CNCCN2CCC23CC4CC(CC(C4)C2)C3)cc1 | -9.28% (inactive)
Cn1nnnc1SCC(=O)N1CCN(C(c2ccccc2)c2ccccc2)CC1 | 36.1% (inactive)
COc1ccc(NC2CC(=O)N(C)C2=O)cc1 (stereo unspecified) | -2.09% (inactive)
Cc1ccc(-c2c(C)n([O-])c3c([n+]2=O)CCC3)cc1 | 0.406% (inactive)
CC(=O)c1ccc(S(=O)(=O)Nc2ccc(-c3ccc4nncn4n3)cc2)cc1 | 6.72% (inactive)
COc1ccc(-c2cc(NC=O)c3ncc(-c4cc(OC)c(OC)c(OC)c4)n3c2)c(OC)c1 | 15.5% (inactive)
COc1ccc(/C=N/N=C/c2c[nH]c(=O)c(C#N)c2Nc2ccccc2)cc1 | 90.2% (active)
O=C(Nc1ccc2c(c1)CCC2)c1ccc(Br)s1 | -9.47% (inactive)
CCCc1cc(=O)oc2cc(OCC(=O)Nc3ccc(CN4CCOCC4)cc3)c(Cl)cc12 | -0.759% (inactive)
CC(C)CC1(C)NC(=O)N(CC(=O)Nc2ccc3c(c2)OCCO3)C1=O (stereo unspecified) | 10.5% (inactive)
COc1ccc(OC)c(C(=O)c2coc3ccc(OC)cc23)c1 | 5.5% (inactive)
CCOC(=O)[C@]12CCCC=C1N(CCC1=CCCCC1)C(=O)[C@H](CC(=O)N1CCSCC1)C2 | 7.49% (inactive)
CCCn1nc(C(=O)N2CCCc3ccccc32)c2ccccc2c1=O | 14.1% (inactive)
Cc1coc2c(O)cc3c(c12)OC1(N2CCCCC2)C(=O)NCCCC31 (stereo unspecified) | 9.31% (inactive)

Compound | inhibition
CCCCc1ccc(NS(=O)(=O)c2cccc(C(=O)N3CCCN(C)CC3)c2)cc1 | -4.46% (inactive)
CCc1nc2ccc(C(=O)N3CCN(c4cccc(Cl)c4)CC3)cc2nc1CC | -4.92% (inactive)
O=C(NCCN1CCCC(O)C1)c1cc(COc2c(F)cccc2F)on1 (stereo unspecified) | -9.61% (inactive)
COc1cccc(-c2ccc3c(c2)N(Cc2ccccc2OC)C(=O)C(C)S3)c1 (stereo unspecified) | 27.4% (inactive)
COc1ccc(-c2cn(-c3ccc(OC)cc3)c(=S)[nH]2)cc1 | 86.5% (active)
O=C(CN1CCN(S(=O)(=O)c2ccc(Cl)s2)CC1)N1CCCCC1 | -6.5% (inactive)
COc1cccc(CNC(=O)C2CCN(S(=O)(=O)c3cccc4cccnc34)CC2)c1 | -6.22% (inactive)
CCOC(=O)C1CCCN(C(=O)Cn2ncc3c(=O)oc4ccc(C)cc4c32)C1 (stereo unspecified) | -3.84% (inactive)
Cc1ccc(N2CC(C(=O)Nc3ccc(S(=O)(=O)N4CCCC4)cc3)CC2=O)cc1C (stereo unspecified) | 45.4% (active)
CCCNC(=O)C1(C)CCN(C(=O)c2ccc(F)cc2Cl)C1 (stereo unspecified) | -4.71% (inactive)
COc1ccc(-n2cc(-c3ccccc3)c3c(=S)nc[nH]c32)cc1 | 14.3% (inactive)
CO/N=C(/CS(=O)(=O)c1ccc(Br)cc1)c1ccc(OC)cc1 | 2.11% (inactive)
Cc1nc2ccc(C(=O)N3CCSCC3)cc2s1 | -12.2% (inactive)
O=C(CSc1nc(C2CC2)nc2ccccc12)Nc1cccc(O)c1 | -2.33% (inactive)
c1ccc(-c2cnc(CN3CCN(c4ccccc4)CC3)o2)cc1 | 3.15% (inactive)
CSCCC(NC(=O)COc1ccccc1)C(=O)N1CCN(c2cccc(C(F)(F)F)c2)CC1 (stereo unspecified) | 26.3% (inactive)
Cc1ccc(-n2ncc3c(=O)n(-c4ccc(C)c(C)c4)c(-c4ccco4)nc32)cc1 | 51.2% (active)
COc1ccccc1CNC(=O)C1CCN(C(=O)[C@@H]2Cc3ccccc3CN2)CC1 | -0.14% (inactive)
COC(=O)[C@]12CCCCC=C1N(Cc1ccco1)C(=O)[C@H](CC(=O)NCC1CCCCC1)C2 | -6.57% (inactive)

Compound | inhibition
O=C(NNC(=O)c1ccc2ccccc2c1)c1ccc(Cl)cc1 | 60.9% (active)
CCOc1ccc(C(C)=O)cc1COC(=O)c1cnc(Cl)c(Cl)c1 | 43.3% (active)
Clc1ccc(-c2cc(C3CCNCC3)[nH]n2)c(Cl)c1 | 0.184% (inactive)
COc1ccc(S(=O)(=O)N2CCOCC2)cc1C(=O)NC1CCCCC1 | 3.75% (inactive)
COCCNC(=S)c1ccc(OC)cc1 | -12.7% (inactive)
CCCCOCCCNC(=O)C[C@@H]1C[C@@]2(C(=O)OC)CCCCC=C2N(CCC2=CCCCC2)C1=O | 3.92% (inactive)
CN(C)C(CNC(=O)Cc1ccc([N+](=O)[O-])cc1)c1ccccc1 (stereo unspecified) | -5.83% (inactive)
COc1ccccc1N1CCN(C(=O)C(=O)N/N=C/c2ccccc2F)CC1 | 2.46% (inactive)
CCOC(=O)/C=C/CN(C(=O)OC(C)(C)C)S(=O)(=O)N1CC=CC1 | 0.259% (inactive)
C=CCNc1nc(N)c(C(=C(C#N)C#N)c2ccccc2)s1 | -6.63% (inactive)
CC1CCc2sc3nc(N4CCN(CCO)CC4)n4ncnc4c3c2C1 (stereo unspecified) | 61.6% (active)
O=C(/C=C/c1cccc([N+](=O)[O-])c1)N1CCN(Cc2ccccc2)CC1 | 53.3% (active)
CCCC1CCC(=NNC(=S)NCCc2ccccc2)CC1 (stereo unspecified) | 66.9% (active)
COc1ccc(-n2c(Cc3cccn3C)nnc2SCC(=O)Nc2cc(C)cc(C)c2)cc1 | 49.5% (active)
O=C(NCc1ccc(F)cc1)C1CCN(C(=O)Nc2ccc(F)cc2)CC1 | 16% (inactive)
Cc1ccc2c(C)c(C(=O)N3CCN(c4ccncc4)CC3)oc2c1C | 1.76% (inactive)
CC1CCCN(CC(=O)Nc2cc(Cl)ccc2Oc2ccccc2)C1 (stereo unspecified) | 6.08% (inactive)
COc1ccc(N(CC(=O)NCCSCc2cccc(Cl)c2)S(C)(=O)=O)cc1 | -2.19% (inactive)
